# Experimental data: PubChem BioAssay (EPA / NIEHS)
# Inconclusive results are not listed. Where a structure was tested more than once in an assay, its records may differ in their call. Activity calls are given as the source filed them. How the source made its calls, unless noted: active means hit-call score of the fitted dose curve at least 0.9, where 1 is the maximum; inconclusive means response in the unintended direction; inactive means score below 0.9.
# Columns and labels:
# [1] = biological target: Estrogen receptor (Homo sapiens) (UniProt P03372); assay: OT_ERa_GFPERaERE_0480: Odyssey Thera (OT) 8-hour HeLa Transcription Induction Assay for Estrogen Receptor (AID 2283381; active means hit-call score of the fitted dose curve at least 0.9, where 1 is the maximum; inactive means score below 0.9)
# In short: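 An 8 h HeLa transcription-induction format with a GFP reporter under ERE control, read by fluorescence microscopy; single endpoint fitted positively with DMSO as baseline.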
# [2] = biological target: Bile acid receptor (Homo sapiens) (UniProt Q96RI1); assay: OT_FXR_FXRSRC1_0480: Odyssey Thera (OT) 8-hour HEK293T Protein-Complementation Assay for Farnesoid X receptor/SRC-1 Co-activator (AID 2283383)
# In short: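 Readings were taken 8 h after dosing HEK293T cells in a split-reporter complementation format pairing FXR with SRC-1. Increased fluorescence relative to DMSO-treated wells defined activity.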
# [3] = biological target: Retinoic acid receptor RXR-alpha (Homo sapiens) (UniProt P19793); assay: OT_NURR1_NURR1RXRa_0480: Odyssey Thera (OT) 8-hour HEK293T Protein Complementation Assay for Nurr1/retinoid X receptor (RXR) (AID 2283385)
# In short: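 Gain in fluorescent complementation signal over DMSO, measured 8 hours after chemical dosing of human kidney HEK293T cells, indicated enhanced Nurr1–RXRα association.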
# [4] = biological target: Retinoic acid receptor RXR-alpha (Homo sapiens) (UniProt P19793); assay: OT_NURR1_NURR1RXRa_1440: Odyssey Thera (OT) 24-hour HEK293T Protein Complementation Assay for Nurr1/retinoid X receptor (RXR) (AID 2283386)
# In short: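 Cell-based binding reporter: HEK293T cells, 24 h exposure, fluorescence-detected fragment complementation, DMSO as baseline.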
# [5] = biological target: Peroxisome proliferator-activated receptor gamma (Homo sapiens) (UniProt P37231); assay: OT_PPARg_PPARgSRC1_0480: Odyssey Thera (OT) 8-hour Protein-Complementation Assay for Peroxisome Proliferator-activated Receptor Gamma / SRC-1 Co-activator (AID 2283387);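 further: nuclear to cytoplasmic split Venus YFP fluorescence ratio reporting PPARg SRC-1 interaction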
# In short: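 Split-YFP (IFP1/IFP2) PPARg/SRC-1 reporter, HEK293T, 37 °C, 5% CO2; 8 h compound; formaldehyde fix + Draq5; high-content imaging, N/C ratio, ≥350 cells/image, positive direction vs DMSO.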
# [6] = biological target: Peroxisome proliferator-activated receptor gamma (Homo sapiens) (UniProt P37231); assay: OT_PPARg_PPARgSRC1_1440: Odyssey Thera (OT) 24-hour Protein-Complementation Assay for Peroxisome Proliferator-activated Receptor Gamma/ SRC-1 Co-activator (AID 2283388);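 further: nuclear to cytoplasmic ratio of reconstituted Venus YFP fluorescence in fixed imaged cells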
# In short: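 Readout is the 488 nm N/C fluorescence ratio from fixed, Draq5-stained HEK293T cells after 24 h compound exposure. Cells carried transiently transfected PPARg and SRC-1 fused to Venus fragments, transfected 48 h before treatment.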
# [7] = biological target: Estrogen receptor beta (Homo sapiens) (UniProt Q92731); assay: OT_ER_ERbERb_1440: Odyssey Thera (OT) 24-hour HEK293T Protein-Complementation Assay for Estrogen Receptor-beta/-beta Homodimer (AID 2283380);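 further: scored as signal increase over DMSO baseline for both agonists and antagonists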
# In short: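 HEK293T cells stably expressing ER beta LBD (aa 310-547) homodimer fragment-complementation reporter, dosed 24 h. Cells formaldehyde-fixed, Draq5-stained; gain in nuclear (agonist) or nuclear plus cytoplasmic (antagonist) fluorescence versus DMSO read by laser scanning cytometry.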
# [8] = biological target: Estrogen receptor (Homo sapiens) (UniProt P03372); assay: OT_ERa_GFPERaERE_0120: Odyssey Thera (OT) 2-hour HeLa Transcription Induction Assay for Estrogen Receptor (AID 2283382)
# In short: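 Two-hour compound treatment of HeLa cells preceded microscopy imaging of an inducible fluorescent reporter. Image-based quantification gave one endpoint, analysed for signal increase relative to DMSO controls.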
# [9] = biological target: Bile acid receptor (Homo sapiens) (UniProt Q96RI1); assay: OT_FXR_FXRSRC1_1440: Odyssey Thera (OT) 24-hour HEK293T Protein-Complementation Assay for Farnesoid X receptor/SRC-1 Co-activator (AID 2283384)
# In short: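 Single endpoint, analysed for increased fluorescence against DMSO controls. HEK293T cells carrying FXR and SRC-1 linked to complementary reporter halves were exposed to chemicals for 24 h before reading.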
# [10] = CEETOX_H295R_OHPREG: CeeTox H295R High-throughput Steroidogenesis Assay for OH-Pregnenolone (OHPREG) (AID 2283434; active means hit-call score of the fitted dose curve at least 0.9, where 1 is the maximum; inactive means score below 0.9); settings: actives raise or lower the signal
# In short: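 H295R, 10 uM forskolin pre-stim 48 h; test chemical 48 h, 0.1% DMSO final. MTBE extraction, reverse-phase C18 HPLC-ESI+ MS/MS of medium. Gain/loss vs DMSO; viability by MTT in same wells.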
# [11] = CEETOX_H295R_11DCORT: CeeTox H295R High-throughput Steroidogenesis Assay for 11-Deoxycortisol (11DCORT) (AID 2283432; active means hit-call score of the fitted dose curve at least 0.9, where 1 is the maximum; inactive means score below 0.9;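 on AC50: human adrenal H295R cells prestimulated with 10 µM forskolin for 48 h; 11-deoxycortisol secreted into the medium measured by LC-MS/MS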); settings: actives raise or lower the signal
# In short: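 Steroidogenesis in human H295R cells: 48 h chemical exposure after forskolin priming, 11-deoxycortisol measured by LC-MS/MS.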
# [12] = biological target: Agonist Androgen Response Element (ARE), AR (gene 367) (UniProt P10275); assay: OT_AR_ARELUC_AG_1440: Odyssey Thera (OT) 24-hour CHO-K1 Luciferase Assay for Agonist Androgen Response Element (ARE) (AID 2283379)
# In short: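 Gain-of-signal reporter endpoint: cells (CHO-K1, hamster) are treated 24 h, luciferin/ATP reagent added, and luminescence compared with DMSO baseline.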
# Sequence of Bile acid receptor (Homo sapiens) (Q96RI1 whole entry, looked up): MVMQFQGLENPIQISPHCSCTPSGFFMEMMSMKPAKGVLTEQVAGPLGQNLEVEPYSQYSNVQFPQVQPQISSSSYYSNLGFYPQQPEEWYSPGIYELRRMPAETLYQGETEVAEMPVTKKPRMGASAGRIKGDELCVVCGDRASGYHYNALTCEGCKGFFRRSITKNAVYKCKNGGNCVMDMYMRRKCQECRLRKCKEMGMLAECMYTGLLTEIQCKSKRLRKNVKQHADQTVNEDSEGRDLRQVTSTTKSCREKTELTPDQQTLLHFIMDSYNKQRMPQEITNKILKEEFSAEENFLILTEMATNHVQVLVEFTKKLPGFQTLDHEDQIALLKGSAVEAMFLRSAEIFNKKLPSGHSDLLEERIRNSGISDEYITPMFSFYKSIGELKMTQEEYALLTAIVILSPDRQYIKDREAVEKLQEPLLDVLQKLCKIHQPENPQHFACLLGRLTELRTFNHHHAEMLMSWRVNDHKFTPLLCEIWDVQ
# Sequence of Estrogen receptor beta (Homo sapiens) (Q92731 whole entry, looked up, the tested form may be a part): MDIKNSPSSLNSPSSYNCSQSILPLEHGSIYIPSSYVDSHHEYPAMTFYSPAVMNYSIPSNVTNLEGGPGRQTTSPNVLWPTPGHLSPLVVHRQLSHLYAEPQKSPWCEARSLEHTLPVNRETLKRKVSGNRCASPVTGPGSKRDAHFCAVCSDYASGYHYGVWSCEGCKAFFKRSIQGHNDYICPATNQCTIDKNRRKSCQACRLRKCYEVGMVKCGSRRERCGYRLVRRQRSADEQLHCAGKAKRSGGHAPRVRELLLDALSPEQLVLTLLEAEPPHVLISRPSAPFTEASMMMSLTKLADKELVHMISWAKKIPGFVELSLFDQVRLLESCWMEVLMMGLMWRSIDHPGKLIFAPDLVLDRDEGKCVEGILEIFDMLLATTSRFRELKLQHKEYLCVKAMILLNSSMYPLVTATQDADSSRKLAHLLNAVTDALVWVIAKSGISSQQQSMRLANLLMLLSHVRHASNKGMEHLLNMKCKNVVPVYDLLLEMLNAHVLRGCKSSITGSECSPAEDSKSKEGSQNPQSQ
# Sequence of Retinoic acid receptor RXR-alpha (Homo sapiens) (P19793 whole entry, looked up, the tested form may be a part): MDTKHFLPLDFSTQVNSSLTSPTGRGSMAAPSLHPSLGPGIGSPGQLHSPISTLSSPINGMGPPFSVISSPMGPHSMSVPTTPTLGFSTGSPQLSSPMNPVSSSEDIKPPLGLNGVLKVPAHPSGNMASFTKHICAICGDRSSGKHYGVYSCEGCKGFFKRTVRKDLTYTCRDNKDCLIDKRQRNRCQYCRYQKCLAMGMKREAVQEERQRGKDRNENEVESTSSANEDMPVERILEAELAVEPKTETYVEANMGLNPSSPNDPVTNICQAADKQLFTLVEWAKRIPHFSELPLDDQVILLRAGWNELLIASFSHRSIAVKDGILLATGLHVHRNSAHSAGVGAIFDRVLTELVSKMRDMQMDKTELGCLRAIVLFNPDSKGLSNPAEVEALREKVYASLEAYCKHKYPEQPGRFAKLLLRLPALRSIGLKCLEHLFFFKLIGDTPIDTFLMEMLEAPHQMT
# Sequence of Estrogen receptor (Homo sapiens) (P03372 whole entry, looked up): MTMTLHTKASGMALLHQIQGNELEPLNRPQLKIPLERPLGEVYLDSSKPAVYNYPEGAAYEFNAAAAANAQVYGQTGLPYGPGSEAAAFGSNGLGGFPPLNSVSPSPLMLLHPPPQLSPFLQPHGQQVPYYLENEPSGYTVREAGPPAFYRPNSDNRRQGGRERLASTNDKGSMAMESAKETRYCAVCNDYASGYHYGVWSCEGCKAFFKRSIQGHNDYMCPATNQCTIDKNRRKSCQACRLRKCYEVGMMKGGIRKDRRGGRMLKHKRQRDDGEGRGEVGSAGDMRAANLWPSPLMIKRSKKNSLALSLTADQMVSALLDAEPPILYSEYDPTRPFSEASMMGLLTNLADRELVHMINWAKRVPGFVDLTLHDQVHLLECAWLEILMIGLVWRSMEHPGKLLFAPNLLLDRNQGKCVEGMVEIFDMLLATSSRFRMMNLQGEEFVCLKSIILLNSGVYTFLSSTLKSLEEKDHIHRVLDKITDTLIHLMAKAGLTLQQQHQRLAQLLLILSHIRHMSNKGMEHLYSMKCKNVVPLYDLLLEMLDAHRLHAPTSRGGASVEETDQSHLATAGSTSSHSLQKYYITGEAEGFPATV
# Sequence of Peroxisome proliferator-activated receptor gamma (Homo sapiens) (P37231 whole entry, looked up, the tested form may be a part): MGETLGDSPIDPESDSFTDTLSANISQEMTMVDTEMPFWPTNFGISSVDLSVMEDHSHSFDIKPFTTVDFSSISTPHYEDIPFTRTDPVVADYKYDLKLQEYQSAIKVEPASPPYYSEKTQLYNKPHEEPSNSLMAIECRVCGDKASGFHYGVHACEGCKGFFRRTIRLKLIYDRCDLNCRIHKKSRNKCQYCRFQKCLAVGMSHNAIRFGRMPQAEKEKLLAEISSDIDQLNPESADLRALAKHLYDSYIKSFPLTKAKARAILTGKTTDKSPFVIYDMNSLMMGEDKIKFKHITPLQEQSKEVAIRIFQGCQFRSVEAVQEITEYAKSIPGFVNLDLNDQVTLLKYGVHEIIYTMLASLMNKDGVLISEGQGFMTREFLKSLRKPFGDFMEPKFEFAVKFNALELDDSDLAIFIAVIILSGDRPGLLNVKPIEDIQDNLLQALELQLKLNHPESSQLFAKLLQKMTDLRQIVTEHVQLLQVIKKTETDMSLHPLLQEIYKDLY
# Sequence of Agonist Androgen Response Element (ARE), AR (gene 367) (P10275 whole entry, looked up): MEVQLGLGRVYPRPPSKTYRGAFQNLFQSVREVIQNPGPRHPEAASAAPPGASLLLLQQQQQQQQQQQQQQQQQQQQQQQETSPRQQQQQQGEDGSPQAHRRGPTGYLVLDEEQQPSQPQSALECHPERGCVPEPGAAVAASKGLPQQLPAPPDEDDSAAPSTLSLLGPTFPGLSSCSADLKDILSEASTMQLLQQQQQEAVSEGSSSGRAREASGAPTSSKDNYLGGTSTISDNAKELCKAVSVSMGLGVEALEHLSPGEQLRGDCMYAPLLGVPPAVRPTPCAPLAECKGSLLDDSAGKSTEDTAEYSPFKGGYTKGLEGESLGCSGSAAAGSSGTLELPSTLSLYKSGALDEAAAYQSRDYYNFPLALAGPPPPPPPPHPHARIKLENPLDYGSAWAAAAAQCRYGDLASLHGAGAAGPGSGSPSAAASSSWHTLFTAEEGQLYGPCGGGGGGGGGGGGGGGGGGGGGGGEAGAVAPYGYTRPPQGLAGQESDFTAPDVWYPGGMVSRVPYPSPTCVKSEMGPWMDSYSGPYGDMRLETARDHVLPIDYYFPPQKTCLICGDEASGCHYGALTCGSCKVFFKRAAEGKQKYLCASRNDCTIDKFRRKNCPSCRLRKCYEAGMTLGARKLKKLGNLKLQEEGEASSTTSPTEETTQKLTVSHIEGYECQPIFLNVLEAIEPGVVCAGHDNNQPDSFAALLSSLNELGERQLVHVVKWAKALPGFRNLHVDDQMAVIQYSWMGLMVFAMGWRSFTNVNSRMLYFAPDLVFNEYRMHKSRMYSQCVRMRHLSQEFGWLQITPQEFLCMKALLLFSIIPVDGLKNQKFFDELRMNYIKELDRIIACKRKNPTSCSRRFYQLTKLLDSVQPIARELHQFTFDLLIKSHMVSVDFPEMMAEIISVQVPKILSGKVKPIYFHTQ
compound,measurement,setting,value
COCC(C)N(C(=O)CCl)c1c(C)csc1C (centres undefined),outcome,[1],inactive
same,outcome,[2],inactive
same,outcome,[3],inactive
same,outcome,[4],inactive
same,outcome,[5],inactive
same,outcome,[6],inactive
CS(=O)(=O)c1ccc(C(=O)C2C(=O)CCCC2=O)c([N+](=O)[O-])c1,outcome,[7],inactive
same,outcome,[1],inactive
same,outcome,[8],inactive
same,outcome,[2],inactive
same,outcome,[9],inactive
same,outcome,[3],inactive
same,outcome,[5],inactive
same,outcome,[6],inactive
CCSC(=O)N1CCCCCC1,outcome,[7],inactive
same,outcome,[1],inactive
same,outcome,[4],inactive
same,outcome,[5],inactive
same,outcome,[6],inactive
same,outcome,[10],inactive
Nc1cnn(-c2ccccc2)c(=O)c1Cl,outcome,[7],inactive
same,outcome,[1],inactive
same,outcome,[8],inactive
same,outcome,[4],inactive
same,outcome,[5],inactive
same,outcome,[6],inactive
same,outcome,[11],inactive
same,outcome,[10],inactive
O=C(Nc1ccccc1-c1ccc(Cl)cc1)c1cccnc1Cl,outcome,[7],inactive
same,outcome,[1],inactive
same,outcome,[8],inactive
same,outcome,[3],inactive
same,outcome,[4],inactive
same,outcome,[5],inactive
same,outcome,[6],inactive
same,outcome,[11],inactive
same,outcome,[10],inactive
CCC(C)n1c(=O)[nH]c(C)c(Br)c1=O (centres undefined),outcome,[7],inactive
same,outcome,[1],inactive
same,outcome,[2],inactive
same,outcome,[9],inactive
same,outcome,[3],inactive
same,outcome,[4],inactive
same,outcome,[5],inactive
same,outcome,[6],inactive
same,outcome,[10],inactive
O=C1C2CC=CCC2C(=O)N1SC(Cl)(Cl)Cl (centres undefined),outcome,[7],inactive
same,outcome,[1],inactive
same,outcome,[8],inactive
same,outcome,[5],inactive
same,outcome,[6],inactive
same,outcome,[10],inactive
CN/C(=N\[N+](=O)[O-])NCc1cnc(Cl)s1,outcome,[7],inactive
same,outcome,[1],inactive
same,outcome,[3],inactive
same,outcome,[4],inactive
same,outcome,[5],inactive
same,outcome,[6],inactive
same,outcome,[10],inactive
CCNC(=O)NC(=O)C(C#N)=NOC,outcome,[1],inactive
same,outcome,[2],inactive
same,AC50,[9],23.1 µM (active)
same,outcome,[3],inactive
same,AC50,[4],29.6 µM (active)
same,outcome,[4],inactive
same,outcome,[5],inactive
same,outcome,[6],inactive
Nc1c(Cl)c(F)nc(OCC(=O)O)c1Cl,outcome,[12],inactive
same,outcome,[7],inactive
same,outcome,[1],inactive
same,outcome,[4],inactive
same,outcome,[5],inactive
same,outcome,[6],inactive
CCOc1nc(C(Cl)(Cl)Cl)ns1,outcome,[7],inactive
same,outcome,[1],inactive
same,outcome,[3],inactive
same,outcome,[4],inactive
same,outcome,[5],inactive
same,outcome,[6],inactive
same,outcome,[10],inactive
CCN(CC)c1nc(C)cc(OP(=S)(OC)OC)n1,AC50,[7],50 µM (active)
same,outcome,[1],inactive
same,outcome,[3],inactive
same,outcome,[4],inactive
same,outcome,[5],inactive
same,outcome,[6],inactive
same,outcome,[11],inactive
same,outcome,[10],inactive
CO/N=C(/C1=NOCCO1)c1ccccc1Oc1ncnc(Oc2ccccc2Cl)c1F,outcome,[1],inactive
same,outcome,[8],inactive
same,AC50,[2],12.4 µM (active)
same,AC50,[9],12.7 µM (active)
same,outcome,[3],inactive
same,outcome,[5],inactive
same,outcome,[6],inactive
COC(=O)NS(=O)(=O)c1ccc(N)cc1,outcome,[7],inactive
same,outcome,[1],inactive
same,outcome,[8],inactive
same,outcome,[4],inactive
same,outcome,[5],inactive
same,outcome,[6],inactive
CNC(=O)N(C)c1nnc(C(C)(C)C)s1,outcome,[7],inactive
same,outcome,[1],inactive
same,outcome,[8],inactive
same,outcome,[3],inactive
same,outcome,[4],inactive
same,outcome,[5],inactive
same,outcome,[6],inactive
COP(=O)(OC)O/C(C)=C/C(=O)N(C)C,outcome,[7],inactive
same,outcome,[1],inactive
same,outcome,[3],inactive
same,outcome,[4],inactive
same,outcome,[5],inactive
same,outcome,[6],inactive
CCCCOCN(C(=O)CCl)c1c(CC)cccc1CC,outcome,[7],inactive
same,AC50,[1],71.3 µM (active)
same,outcome,[8],inactive
same,AC50,[2],50 µM (active)
same,AC50,[9],75.1 µM (active)
same,outcome,[3],inactive
same,AC50,[4],76.8 µM (active)
same,outcome,[4],inactive
same,outcome,[5],inactive
same,outcome,[6],inactive
O=c1n(Cl)c(=O)n(Cl)c(=O)n1Cl,outcome,[7],inactive
same,outcome,[1],inactive
same,outcome,[3],inactive
same,outcome,[4],inactive
same,outcome,[5],inactive
same,outcome,[6],inactive
CS(=O)(=O)c1cc(C(F)(F)F)ccc1C(=O)c1cnoc1C1CC1,outcome,[7],inactive
same,outcome,[1],inactive
same,outcome,[3],inactive
same,outcome,[4],inactive
same,outcome,[5],inactive
same,outcome,[6],inactive
CCCN(CC)CC1COC2(CCC(C(C)(C)C)CC2)O1 (centres undefined),outcome,[7],inactive
same,outcome,[1],inactive
same,AC50,[3],50 µM (active)
same,outcome,[3],inactive
same,outcome,[4],inactive
same,AC50,[11],0.202 µM (active)
same,AC50,[10],0.131 µM (active)
C=CCOC(=O)C(C)(C)OC(=O)c1cc(-n2c(=O)cc(C(F)(F)F)n(C)c2=O)ccc1Cl,outcome,[7],inactive
same,outcome,[1],inactive
same,outcome,[3],inactive
same,outcome,[4],inactive
same,outcome,[5],inactive
same,outcome,[6],inactive
